From PubChem BioAssay
DAX1 inh-1 = DAX1 (NR0B1) inhibition, primary screen; 1.1% of 370,000 active; AID 652010; HEK293T StAR-luciferase reporter, SF-1/DAX-1 repression relief; inhibition, % at 6.8 µM;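 active = inhibition above the mean over all tested compounds plus 3 SD, cut at about 3.6% in these data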;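 also: 0% = DAX-1 cells with DMSO and 100% = cells lacking DAX-1 with DMSO; higher inhibition means more luminescence from relief of DAX-1 repression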
hgDAF12 agonist = hgDAF-12 agonism, primary luciferase screen; 1.8% of 370,000 active; HEK293 GAL4-hgDAF12 UAS-luciferase reporter, agonist luminescence; normalized to butyrate control; activation, % at 6.8 µM;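 active = activation above a cutoff set at the mean of all screened compounds plus 3 SD, cut at about 10% in these data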;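 also: 0% = DMSO wells and 100% = sodium butyrate wells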
ssDAF-12 act = S. stercoralis DAF-12 activation, primary screen; HEK293 ssDAF-12/GRIP1 lit1-tk-luc reporter, luminescence; % of 3 µM dafachronic acid response; activation, % at 6.8 µM; 1% of 370,000 active; AID 652126;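 active = activation above the mean over all tested compounds plus 3 SD, cut at about 0.9% in these data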;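 also: 0% = DMSO-only wells and 100% = 3 µM delta7-dafachronic acid wells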
DAX1 inh-2 = inhibits human nuclear receptor DAX1. HEK293 Gal4-DAX1 luciferase reporter, luminescence. inhibition, % at 6.75 µM. P51843. 0.99% of 340,000 active;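 active = inhibition above the mean over all tested compounds plus 3 SD, cut at about 4.2% in these data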;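 also: 0% = DAX1-transfected cells with DMSO and 100% = empty-vector control cells with DMSO; inhibition shows as a rise in luminescence from relieved DAX1 repression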
Target sequence (P51843 207-470 limits assumed): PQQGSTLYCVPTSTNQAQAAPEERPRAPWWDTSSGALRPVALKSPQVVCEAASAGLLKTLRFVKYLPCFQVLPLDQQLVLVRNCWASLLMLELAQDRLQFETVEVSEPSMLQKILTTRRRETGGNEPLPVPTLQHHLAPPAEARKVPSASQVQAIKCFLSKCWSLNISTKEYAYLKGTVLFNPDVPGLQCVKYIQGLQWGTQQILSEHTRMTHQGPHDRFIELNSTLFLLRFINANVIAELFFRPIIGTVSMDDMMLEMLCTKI
hcDAF-12 act = activates DAF-12 receptor from parasite H. contortus; activation, % at 6.8 µM; 1.4% of 370,000 active; AID 652067; HEK293 hcDAF-12 lit1-tk-luc reporter, luminescence; 0% DMSO, 100% Δ7-dafachronic acid;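 active = activation above the mean of all tested compounds plus 3 SD, cut at about 5.5% in these data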;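 also: 100% = response to 3 µM Δ7-dafachronic acid high control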
* hit, by the source's call; . = no result given. Most compounds without a hit are left out; they make up all but 4.1% or so of the library.

SMILES	DAX1 inh-1	hgDAF12 agonist	ssDAF-12 act	DAX1 inh-2	hcDAF-12 act
COc1cc(OC)c(NC(=O)C(Sc2nc(C)cc(C)c2C#N)c2ccccc2)cc1Cl (centres undefined)	1	0	-1	.	1
Cc1cccc(C(=O)OCC(=O)c2ccc3c(c2)OCO3)c1O	3.9*	9	0	2	3
CCn1c2c(n(C(C)=O)c1=O)C=C(C(=O)N1CCCC1)C(C)C(c1ccccc1)=C2 (centres undefined)	-1	0	-1	.	0
Cc1ccc(-c2nc3sc(C#N)c(N)n3c(=O)c2C#N)cc1	0	9	0	4.8*	3
COC(=O)C1(C)NC(c2ccc(OC)cc2)C2C(=O)N(c3ccccc3)C(=O)C21 (centres undefined)	0	1	-1	0	-1
CN1C(C(=O)Nc2cccc(O)c2)=CC(c2ccco2)=NS1(=O)=O	0	5	-1	7.6*	1
O=C(NCCc1ccccc1)c1c[nH]c2c(F)cccc2c1=O	0	7	0	2	5.6*
CCSc1nsc(NC(=O)Nc2ccccc2Cl)n1	0	11*	0	1	0
NC(=O)CSc1nnnn1-c1cccc(Cl)c1	0	1	-1	1	-2
COc1ccc(N2CC(C(=O)NC3CCSC3=O)CC2=O)cc1 (centres undefined)	0	-1	-2	2	-1
COc1ccc(N2CCCC2=O)cc1S(=O)(=O)N1CCOCC1	1	-2	0	0	0
Oc1[nH]c2ccccc2c1C=NCC1CCCO1 (centres undefined)	0	5	-1	0	6.5*
Cc1ccc(-c2nn(-c3ccccc3)cc2/C=C2\SC(=S)N(CC(=O)O)C2=O)cc1	0	-2	1.6*	0	-1
CCOC(=O)C(C(=O)OCC)C(Nc1cccc(Br)c1)c1ccccc1 (centres undefined)	-1	-1	-2	-3	-1
O=C(NCc1cccnc1)Nc1ccccc1	0	2	1.0*	0	1
c1ccc2oc(NC3=NCN(C4CCCCC4)CN3)nc2c1	0	2	-1	.	-1
Cc1ccc(C(=O)Nc2nccs2)s1	1	8	0	3	4
Cc1cccc(NC(=O)CCSc2ccccn2)c1	1	7	0	0	-2
O=S1(=O)CC(O)C(N(CCO)C(=S)Nc2ccccc2)C1 (centres undefined)	0	-1	-1	5.3*	1
CC(C)c1ccc(Nc2nnc(SCC(=O)NCC3CCCO3)s2)cc1 (centres undefined)	1	12*	-1	1	0
O=C(Nc1cc2c(cc1Br)OCCCO2)c1cccnc1	2	2	-1	1	1
CCN1C[C@@H]2[C@@H]3C(=O)N(Cc4ccccc4)C(=O)[C@@H]3[C@](Cc3ccccc3)(C1=O)N2C(=O)c1ccc(Cl)cc1	0	-2	-1	-1	-1
CCCC(=O)NCc1nc2ccccc2n1C	0	0	-1	0	1
O=C(NCCCc1ccccc1)OC1CC2CC1[C@H]1CCCCN1[C@H]2Cc1ccccc1 (some centres undefined)	-1	0	0	.	-2
CN(C(=O)c1cc(-c2ccccc2)on1)C1CCCCC1	3	11*	0	3	2
SMILES	DAX1 inh-1	hgDAF12 agonist	ssDAF-12 act	DAX1 inh-2	hcDAF-12 act
O=C(CN1C(=O)c2ccccc2S1(=O)=O)NCc1ccc(F)cc1	0	0	0	1	-1
O=C(N/N=C/c1ccc(Br)s1)Nc1ccccc1	1	11*	-1	0	3
CCc1ccc(NC(=O)C(=S)NC2CCCCC2)cc1	1	8	-1	2	2
Fc1ccc(CNCC2CCCO2)cc1 (centres undefined)	0	-1	-1	4.3*	0
Fc1ccc(-n2nnc(-c3cccnc3)n2)cc1	1	11*	-1	2	1
CN1CCN(S(=O)(=O)c2cccc(C(=O)NC3CCCC3)c2)CC1	1	-2	-1	2	-1
COc1cccc(N2CCN(C(=O)Cn3c(=O)oc4ccccc43)CC2)c1	0	1	-2	4.3*	1
Cc1ccc2nc(-c3ccccc3)c(Cc3cccc(Cl)c3)n2c1	1	7	0	.	1
COc1ccc(N=c2sc3ccccc3n2C)cc1	4.5*	11*	0	5.6*	6.1*
CC(NC(=O)c1ccccc1F)C(=O)O (centres undefined)	-1	1	-1	0	-1
COc1cccc(-c2nn(C)c3sc(C(=O)NCc4ccco4)cc23)c1	-2	2	-1	0	0
C#CCN1C(=O)S/C(=C/C=C/c2ccc(N(C)C)cc2)C1=O	2	13*	0	3	4
CSc1nnc(N2C(=O)C(O)=C(C(=O)c3ccco3)C2c2ccc(F)cc2)s1 (centres undefined)	4.2*	8	-1	1	4
NCCCn1c(C(=O)c2ccc(Cl)cc2)c2ccc(C(F)(F)F)cc2[n+]1[O-]	0	0	0	1	5
Cc1cc(NS(=O)(=O)c2ccc(NC(=O)/C=C/c3ccc(C)o3)cc2)nc(C)n1	0	-4	-2	4.6*	0
Cc1cc(C(=O)CN2CCCCC2)c(C)n1-c1ccc(F)cc1	1	5	-1	2	1
O=C(NC1CCCCC1)c1ccc([N+](=O)[O-])cc1	3.7*	6	1	1	1
COc1ccc(C)cc1NC(=O)c1cc2ccccc2o1	0	5	1.6*	2	6.0*
O=C1CN(c2ccc(F)cc2)C(=S)N1c1ccccc1	0	5	0	-1	2
O=C(Nc1ccc2c(c1)CCC2)C1COc2ccccc2O1 (centres undefined)	3	12*	0	1	4
CCN1CCN(CCCNC(=O)CCC(=O)N2CCOc3ccccc32)CC1	1	-3	-1	0	5.7*
O=C(CSc1nc2c(cnn2-c2cccc(Cl)c2)c(=O)[nH]1)NCCC1=CCCCC1	-1	-3	-1	1	-1
